# Measured values as given in PubChem BioAssay (NCI).
# The panel holds about 83,000 compounds, 20% with a hit somewhere; the sample as a whole holds those more often.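 Negative percent growth values reflect cell death: -40 means 40% of the cells present at the start died, and -100 means all died.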 A number with no mark means an inactive call. Active and inactive are the calls of the source. How the source made its calls: active means growth percent below 10; inactive means the rest.
# Legend:
# Experiment in all cases: NCI-60 one-dose screen, 48 h (100 = growth as untreated, 0 = no growth, -100 = all killed)
# Conditions in all cases: 10 µM unless noted
# NCI-H226 lung = system: NCI-H226 lung
# NCI-H322M lung = system: NCI-H322M lung
# HOP-62 NSCLC = system: HOP-62 NSCLC
# NCI-H460 lung = system: NCI-H460 lung
# HOP-92 NSCLC = system: HOP-92 NSCLC
# NCI-H522 lung = system: NCI-H522 lung
# A549/ATCC NSCLC = system: A549/ATCC NSCLC
# 786-0 renal = system: 786-0 renal
# COLO 205 colon = system: COLO 205 colon
# DU-145 prostate = system: DU-145 prostate
# MALME-3M melanoma = system: MALME-3M melanoma
# MDA-MB-231 breast = system: MDA-MB-231 breast
# RXF 393 renal = system: RXF 393 renal
# SF-268 CNS = system: SF-268 CNS
# SF-295 CNS = system: SF-295 CNS
# SF-539 CNS = system: SF-539 CNS
# UACC-257 melanoma = system: UACC-257 melanoma
# M14 melanoma = system: M14 melanoma
# HCT-15 colon = system: HCT-15 colon
# K-562 leukemia = system: K-562 leukemia
Compound,growth (NCI-H226 lung),growth (NCI-H322M lung),growth (HOP-62 NSCLC),growth (NCI-H460 lung),growth (HOP-92 NSCLC),growth (NCI-H522 lung),growth (A549/ATCC NSCLC),growth (786-0 renal),growth (COLO 205 colon),growth (DU-145 prostate),growth (MALME-3M melanoma),growth (MDA-MB-231 breast),growth (RXF 393 renal),growth (SF-268 CNS),growth (SF-295 CNS),growth (SF-539 CNS),growth (UACC-257 melanoma),growth (M14 melanoma),growth (HCT-15 colon),growth (K-562 leukemia)
COc1cccc(COc2ccc(/C=C3/C(=O)Nc4cc(Cl)ccc43)cc2)c1,84.9%,83.9%,85.4%,103%,79.8%,84%,92.4%,102%,102%,98.5%,96.7%,78.2%,88.7%,99.5%,103%,93%,104%,104%,99.6%,–
CN(C)S(=O)(=O)c1oc(-c2ccccc2)nc1C#N,98.2%,99.6%,99.6%,109%,74.2%,-64.7% (active),105%,66.1%,–,34.7%,-23.6% (active),52.2%,39%,116%,99.3%,84.4%,103%,27.5%,-11.6% (active),5.64% (active)
N#Cc1nc(-c2ccccc2)oc1N1CC[C@@H](CO)C1,94%,93.8%,102%,99.7%,98.5%,95.1%,101%,103%,–,100%,110%,99.1%,118%,105%,97.1%,102%,110%,103%,100%,96%
Cc1nc(-c2cc3ccccc3oc2=O)ccc1C(=O)/C=C/c1ccc(Cl)c(Cl)c1,108%,104%,107%,100%,95.4%,98.9%,107%,99.3%,–,102%,96.9%,95.5%,119%,99.8%,95.7%,92.5%,120%,107%,107%,103%
O=C(Nc1nc2ccc(O)cc2s1)c1cccc(C(F)(F)F)c1,84.2%,84.3%,88.6%,56.7%,69%,35.6%,57%,77.1%,–,65.9%,81.6%,90.7%,103%,59.4%,69.9%,72.5%,70.1%,50.1%,47.1%,18.7%
[Cl][Ru].c1ccc(-c2cccc(-c3ccccn3)n2)nc1.c1ccc(-c2ccnc3c2ccc2c(-c4ccccc4)ccnc23)cc1,80.1%,76.6%,78.7%,54.8%,-12.5% (active),13.3%,60.5%,89.3%,–,32.6%,2.72% (active),32.3%,48.4%,28.5%,95.7%,15.3%,26.9%,71.1%,90.4%,32.4%
N#Cc1nc(-c2ccccc2)oc1S(N)(=O)=O,103%,100%,111%,93.3%,77.3%,-44.5% (active),101%,51.1%,–,82.5%,64.9%,47.9%,45.8%,110%,101%,36.8%,78.3%,40.7%,27.1%,21.5%
CCOc1ccc2nc(NC(=O)c3ccc(C(F)(F)F)cc3)sc2c1,107%,107%,118%,101%,139%,94.4%,101%,99.6%,–,105%,112%,106%,114%,106%,111%,105%,107%,107%,100%,108%
Cc1ccc2ccc3ccc(C)nc3c2n1.Cc1ccc2ccc3ccc(C)nc3c2n1.Oc1c(Cl)cc(Cl)c2ccc(CN3CCCCC3)nc12.[Ru],-69% (active),-83.4% (active),-57.2% (active),-15.2% (active),-86.5% (active),-68.8% (active),-42.7% (active),-87.7% (active),-74.2% (active),-93.3% (active),-85.1% (active),-84% (active),-84.1% (active),-54.8% (active),-84.2% (active),-88.2% (active),-69.4% (active),-94.1% (active),-81.3% (active),–
COC(=O)C1CN(S(=O)(=O)/N=C2\NC(=O)NC2=C(Cl)Cl)C1,–,102%,109%,108%,98.9%,99.1%,101%,104%,124%,116%,104%,106%,123%,103%,104%,101%,101%,101%,107%,101%
O=C(N/N=C/c1ccc(Br)s1)c1[nH]c2ccc(Br)cc2c1-c1ccccc1,52.6%,48.2%,46.5%,3.52% (active),46.6%,-38.5% (active),28.8%,11.5%,–,18.6%,55.1%,4.67% (active),60%,37.2%,14.8%,0.701% (active),57.2%,2.05% (active),12.4%,7.72% (active)
O=C(CSc1nc2sc3c(c2c(=O)n1-c1ccc(Cl)cc1)CCCC3)NNC(=O)Nc1ccc(Cl)c(C(F)(F)F)c1,53.4%,52.2%,58.8%,11.8%,-12.3% (active),5.53% (active),34%,52.2%,–,32.2%,22.5%,61.2%,70.5%,67%,9.82% (active),73.1%,46.5%,44%,24.5%,11.7%
C#C[C@]1(O)CC[C@H]2[C@@H]3CC=C4c5sc(Nc6ccc(Cl)cn6)nc5CC[C@]4(C)[C@H]3CC[C@@]21C,77.1%,82.3%,34.8%,28.3%,59.5%,67.7%,50.3%,-78.8% (active),–,63.4%,58.3%,27.2%,-53.2% (active),43.7%,-63% (active),-30.8% (active),-45.2% (active),50.7%,39.7%,9.48% (active)
CCOC(=O)c1c(Nc2ccccc2)nn2c(-c3ccco3)c(C#N)cnc12,76.9%,96.8%,95.6%,93.1%,68%,82.6%,95.2%,67.2%,98.6%,87.9%,94.9%,80%,82.1%,80.5%,76.7%,42%,112%,107%,91.5%,–
CCN1CCN(S(=O)(=O)c2oc(-c3ccc(Cl)cc3)nc2C#N)CC1,106%,96.5%,108%,105%,36.7%,-63% (active),95.6%,-49.7% (active),–,81.7%,-53.6% (active),26.7%,-60.2% (active),112%,108%,53.1%,89.9%,-50.6% (active),-35.5% (active),–
